High-throughput results as filed in PubChem BioAssay.
An excerpt weighted towards active compounds, which were near 4.7% of everything screened.
D1 antag – blocks dopamine activation of the human D1 receptor; P21728; HEK293 TREx D1 cells, calcium flux, dopamine EC80; hits give low values; activity change, negative = inhibition, % at 10 µM; actives 3.2% (n = 360,000); in the data active = activity change below about -30%
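Allosteric or orthosteric antagonism assessed as attenuation of the calcium response to EC80 dopamine, added 180 s after compound, in induced HEK293 Trex D1 cells loaded with no-wash calcium dye.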
D1 PAM – enhances dopamine response at the human D1 receptor; potentiation, % at 10 µM; actives 0.036% (n = 360,000); AID 504651; HEK293 TREx D1 cells, calcium flux, dopamine EC20 potentiation; P21728; in the data active = potentiation above about 30%
D1 agonist – human D1 receptor agonism; actives 1% (n = 360,000); AID 504660; activation, % at 2 µM; P21728; HEK293 T-REx D1 cells, calcium flux, agonist mode
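Agonism was scored from calcium flux recorded over 180 s (1 read/s) after pintool compound addition, following a 10-cycle baseline. Cells were inducible force-coupled HEK293 TREx D1, plated overnight at 30 C and loaded with no-wash calcium dye.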
TRHR ag – TRH receptor (human) agonism | actives 0.18% (n = 360,000) | P34981 | activation, % at 2 µM | TRHR cells, calcium flux fluo-8, FDSS agonist mode | AID 493084
Target sequence (P34981 whole entry, looked up): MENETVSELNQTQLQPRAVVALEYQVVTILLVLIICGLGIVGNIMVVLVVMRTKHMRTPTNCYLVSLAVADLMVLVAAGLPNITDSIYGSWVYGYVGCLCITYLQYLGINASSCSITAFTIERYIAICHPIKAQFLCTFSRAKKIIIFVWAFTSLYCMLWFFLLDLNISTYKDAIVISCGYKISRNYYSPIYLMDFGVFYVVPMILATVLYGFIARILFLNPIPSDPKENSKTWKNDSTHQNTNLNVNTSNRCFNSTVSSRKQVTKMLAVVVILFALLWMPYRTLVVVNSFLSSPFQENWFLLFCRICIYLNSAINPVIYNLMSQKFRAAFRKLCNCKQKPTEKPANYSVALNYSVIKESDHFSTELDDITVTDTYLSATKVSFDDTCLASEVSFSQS
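TRHR-expressing cells, plated overnight in medium with 10% serum, were loaded with fluo-8 calcium dye at room temperature. After a 10 s baseline, library compound was pin-added and calcium release was recorded kinetically (ex 480/em 530) as agonist response.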
TRHR PAM – allosterically enhances the human TRH receptor; P34981; TRHR cells, fluo-8 calcium fluorescence, EC20 TRH enhancement; enhancement, % at 2 µM; actives 0.66% (n = 360,000); AID 493056; in the data active = enhancement above about 30%
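TRHR-expressing cells loaded with fluo-8 calcium dye were read kinetically (ex 480/em 530) during compound addition, then stimulated with an EC20 of TRH (10 nM final). Enhancement of the Gq-mediated intracellular calcium response was scored.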
Numbers stand for hits; n = inactive; x = not tested or not shown; ! = a repeat was not active. Cut-off read from the data, not from the text of the source, unless noted: active = activation above about 30%; inactive = the rest.

SMILES	D1 antag	D1 PAM	D1 agonist	TRHR ag	TRHR PAM
COCC1CCN(C(=O)c2cc(COc3ccc(-n4cncn4)cc3)on2)CC1	-36	n	n	n	n
Cc1ccc(OCCCN2CCOCC2)c([N+](=O)[O-])c1	n	n	n	n	31
Cc1nc(-c2ccccc2)nc2sc(C(=O)c3ccc(F)cc3)c(N)c12	n	n	34	n	n
COc1ccc(CNc2ncc(-c3ccccc3)n2C)c(OC)c1OC	-30.2	n	n	n	n
COc1ccc(-c2cc(C(=O)NCc3ccccc3)c3c(-c4ccccc4)[nH]nc3n2)cc1	n	n	n	n	n
CCCCC(=O)NC(=S)NNC(=O)c1ccc(Cl)cc1Cl	n	n	n	n	n
COc1ccc(-c2cc(C(F)(F)F)nc(S(=O)(=O)CCCC(=O)Nc3ccccc3C(F)(F)F)n2)cc1OC	n	n	n	n	n
C=CCn1c(SCC(=O)N2CCCCC2)nc(O)cc1=O	-63	n	n	n	n
COc1cccc(/C=C/C(=C2/C(=O)N(c3ccccc3)N=C2C)c2ccc(Br)cc2)c1OC	-85	n	n	n	n
Cc1[nH][nH]c(=O)c1C(c1ccc(-c2ccc(Cl)cc2Cl)o1)c1c(C)[nH][nH]c1=O	n	n	55.5	n	n
CC(NS(=O)(=O)c1ccc(Br)cc1)c1ccccc1 (configuration not stated)	-34	n	n	n	n
Oc1ccccc1-c1nc2cnccn2c1Nc1ccc(Cl)cc1	n	n	n	n	n
COc1ccc(N2CCN(C3CCCN(C(=O)CN4CCOC4=O)C3)CC2)cc1 (configuration not stated)	n	n	n	n	n
Cc1ccc(C)c(OCCC(=O)OCC(=O)Nc2ccc(N3CCOCC3)cc2)c1	-52.7	n	n	n	n
Cn1cc(S(=O)(=O)N2CCN(c3ccccc3F)CC2)c(=O)n(C)c1=O	n	n	n	n	n
COc1ccc(CCNC(=O)c2c(C)cc(=O)oc2C)cc1OC	n	n	n	n	n
O=C(OCCN1C(=O)c2ccccc2C1=O)c1cc(S(=O)(=O)N2CCOCC2)ccc1F	n	n	n	n	n
CN(C(=O)c1ccno1)c1nnc(-c2ccccn2)s1	-35	n	n	n	n
CCc1c(C)nc(SCC(=O)Nc2nc(-c3ccc(OC)cc3)cs2)[nH]c1=O	-32.9	n	n	n	n
Cc1nc(NC(=O)C2CC2)sc1C(=O)Nc1ccc(Br)cc1	n	n	n	n	n
Nn1c(SCC(=O)NCCc2ccc(F)cc2)nnc1C1CCCCC1	n	n	n	n	n
Cc1ccc(CNC(=O)c2ccc(-n3c(C)cc4c3CCCC4)cc2)cc1	n	n	n	n	31
COc1cc(/C=C(\C#N)C(=O)NCC2CCCO2)ccc1O (configuration not stated)	n	n	n	n	n
O=C(NCc1ccccc1)C1=C[C@H](c2ccc(Br)cc2)C[C@H](OCc2ccc(CO)cc2)O1	n	n	32	n	n
CCCCCCc1nc(C(N)=O)c2[nH]c(=O)n(-c3ccccc3F)c2n1	n	n	n	n	n
SMILES	D1 antag	D1 PAM	D1 agonist	TRHR ag	TRHR PAM
COc1cc(S(=O)(=O)N2CCN(Cc3cccs3)CC2)ccc1NC(C)=O	n	x	n	n	n
Cc1ccccc1NCc1ccc([N+](=O)[O-])s1	-32	n	n	n	n
C/C(=N\NC(=O)CCCNc1ccc(C)cc1)c1ccccn1	n	n	n	n	32.1
CCc1ccccc1NC(=O)C(C)n1nc(-c2ccc(C)c(C)c2)ccc1=O (configuration not stated)	n	n	n	n	n
COc1ccccc1-c1nnc(C2CCN(S(=O)(=O)c3ccc(CC(C)C)cc3)CC2)o1	n	n	n	n	n
CCC(=O)Nc1nnc(S(=O)(=O)N2CCc3ccccc32)s1	n	n	n	n	n
CSc1ccc(CCNC(=O)c2c(C)nn(-c3ccc(F)cc3)c2-n2cccc2)cc1	n	n	n	n	n
O=C(CCNC(=O)Cn1ccc2ccccc2c1=O)NCCCN1CCN(c2ccccc2F)CC1	-68	n	n	n	n
COC(=O)c1ccc2c(=O)n(Cc3ccc(C(=O)NCCCN4CCC(C)CC4)cc3)c(=S)[nH]c2c1	-42	n	n	n	n
O=C(O)CSc1c2c(nc3cc(C(=O)Nc4ccc(F)c(Cl)c4)ccc13)CCCC2	n	n	n	n	n
N#Cc1cc2cc3c(cc2nc1SCC(=O)OC1CCCCC1)OCO3	-32	n	n	n	n
CC(=O)Nc1sc2c(c1-c1nc3ccccc3s1)CCN(C(C)C)C2	n	n	73.9	129.7	n
Cc1cccc(-c2nc(Cn3c(SCc4cc(C)ccc4C)nc4ccncc43)c(C)o2)c1	n	n	n	n	n
COC(=O)c1ccc(NC(=O)C2(S(=O)(=O)c3ccc(C)cc3)CC2)cc1	n	n	n	n	n
COc1ccc(C(=O)NC2CCN(C(=S)Nc3ccc(C)cc3)CC2)cc1	n	n	n	n	n
O=C(NCC(c1ccco1)S(=O)(=O)c1ccc(Cl)cc1)c1ccccc1F (configuration not stated)	n	n	n	n	n
O=C(CN1CCN(S(=O)(=O)c2ccc(Cl)cc2)CC1)Nc1ccc2c(c1)CCC2	n	n	n	n	n
COc1ccc(/C=N/NC(=O)c2cc(OC)c(OC)c(OC)c2)cc1CN1CCc2cc(OC)c(OC)cc2C1C (configuration not stated)	n	n	n	n	n
CCn1nc(C(=O)Nc2ccc(Cl)c(S(=O)(=O)N3CCOCC3)c2)c2ccccc2c1=O	-37.0	n	n	n	n
O=C(c1cn(CCOc2ccccc2F)c2ccccc12)C1CCCCC1	n	n	n	n	n
CCOC(=O)c1c(NC(C)=O)c2c3c(sc2n1Cc1nc(-c2cccc(Cl)c2)oc1C)CCCC3	-37.4	n	n	n	n
CCOc1ccc(NC(=O)Nc2ccc3snnc3c2)cc1	-39	n	n	n	n
COC(=O)c1c(NC(C)=O)sc2c1CCCCC2	n	n	n	n	n
CCCCC(=O)OCC(=O)c1[nH]c(C)c(C(C)=O)c1C	n	n	n	n	35.0
CCOC(=O)C(Cc1ccc(O)cc1)NC(=O)CCc1c[nH]c2ccccc12 (configuration not stated)	n	n	37	n	n
CCN(CC)S(=O)(=O)c1ccc(C(=O)NCC(=O)NCCCc2ccccc2)cc1	n	x	n	n	n
CCc1ccc(C(=O)C(C)OC(=O)c2nn(C)c(=O)c3ccccc23)cc1 (configuration not stated)	n	n	35	n	n
COc1ccc(CCNC(=O)C(=O)NCC(c2ccco2)S(=O)(=O)c2ccc(F)cc2)cc1 (configuration not stated)	x	n	n	n	36.1
